Structures are written as SMILES. Compounds without any hit were thinned out: in the full panel of roughly 83,000, 20% have a hit.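 Each cell line was grown in a 96-well plate and treated with one concentration of compound for 48 hours. Values below 10 were considered active.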 Values without a mark were called inactive. Active and inactive are the calls of the source.

Test systems include HCT-15 colon; HT29 colon; SNB-75 CNS; SNB-19 CNS; U251 CNS; PC-3 prostate; SK-MEL-5 melanoma; UACC-62 melanoma; LOX IMVI melanoma; SK-MEL-28 melanoma.
Holding throughout (test): NCI-60 one-dose screen, 48 h (100 = growth as untreated, 0 = no growth, -100 = all killed)
Details in all cases: 10 µM unless noted

On to `Cc1ccc(Nc2nc3c(s2)C2=CC[C@@H]4[C@H](CC[C@]5(C)C(=O)CC[C@@H]45)[C@@]2(C)CC3)cc1`, for which the growth was 17% in the assay with HCT-15 colon; 15% in the assay on HT29 colon; 28.7% in the assay with SNB-75 CNS; 55.4% with SNB-19 CNS; 33.4% in the assay on U251 CNS; 33% in the assay on PC-3 prostate. The growth in the assay with SK-MEL-5 melanoma is 56.6%; with UACC-62 melanoma, 68.3%; in the assay with LOX IMVI melanoma it was 21.3%; in the assay on SK-MEL-28 melanoma, 37.6%.
For `Brc1ccc2c(c1)c(-c1nc(-c3c[nH]c4ncccc34)cs1)cn2CCN1CCCCC1`, the growth in the assay with HCT-15 colon is 20.8%; in the assay with HT29 colon it was 27.4%; in the assay with SNB-75 CNS it was 67.7%; with SNB-19 CNS, 90%; with U251 CNS, 42%; in the assay on PC-3 prostate, 51.4%. Moreover, the growth was 68.2% in the assay with SK-MEL-5 melanoma, 78.2% with UACC-62 melanoma, 65.4% in the assay with LOX IMVI melanoma and 106% with SK-MEL-28 melanoma.
For the compound `CN[C@]1(c2ccccc2Cl)CCCC[C@H]1NCCCN1CCN(C)CC1`, the growth with HCT-15 colon was 99%; in the assay on HT29 colon, 96%; in the assay with SNB-75 CNS, 82%; in the assay with SNB-19 CNS, 102%; in the assay on U251 CNS it was 103%; with PC-3 prostate, 91.5%. Also, the growth in the assay on SK-MEL-5 melanoma is 97.7%; in the assay on UACC-62 melanoma it was 104%; in the assay with LOX IMVI melanoma, 96.4%; with SK-MEL-28 melanoma, 112%.
As to `Fc1ccc(C2=CCNCC2)cc1`, the growth in the assay with HCT-15 colon was 109%; with HT29 colon, 109%; with SNB-75 CNS, 84.1%; in the assay on SNB-19 CNS, 109%; in the assay with U251 CNS it was 96.9%; in the assay on PC-3 prostate, 101%. The growth in the assay on SK-MEL-5 melanoma was 91.9%; in the assay on UACC-62 melanoma it was 86.4%; with LOX IMVI melanoma, 90.1%; in the assay with SK-MEL-28 melanoma, 107%.
With `ClCCN(CCCl)c1ccc(OCc2ccccc2)cc1`, the growth with HCT-15 colon is 73.1%; in the assay on HT29 colon, 76.7%; in the assay on SNB-75 CNS, 53.8%; with SNB-19 CNS it was 57.1%; in the assay on U251 CNS, 40.5%; in the assay with PC-3 prostate, 63.1%. Further, the growth in the assay with SK-MEL-5 melanoma was 82.7%; in the assay with UACC-62 melanoma, 44.2%; in the assay on LOX IMVI melanoma, 38.9%; in the assay with SK-MEL-28 melanoma it was 84.1%.
On to `CC(=O)O[C@H]1CC[C@]2(C)[C@H]3CC[C@]4(C)[C@@H](OC(C)=O)CC[C@H]4[C@@H]3[C@@H](C)[C@]2(O)C1`, for which the growth was 108% in the assay with HCT-15 colon; 106% with HT29 colon; 92.5% in the assay with SNB-75 CNS; 111% in the assay with SNB-19 CNS; 111% in the assay with U251 CNS; 89.6% in the assay on PC-3 prostate. Further, the growth was 106% with SK-MEL-5 melanoma, 98.4% with UACC-62 melanoma, 96.8% with LOX IMVI melanoma and 117% in the assay with SK-MEL-28 melanoma.
As for `CC(=O)O[C@@H]1CC[C@]2(C)[C@H]3CC[C@]4(C)C(=O)CC[C@H]4[C@@H]3C[C@@H]3SC(N)=N[C@@]32C1`, the growth was 35.2% with HCT-15 colon; 10.2% in the assay on HT29 colon; 73.2% in the assay with SNB-75 CNS; 54.7% in the assay with SNB-19 CNS; 37% with U251 CNS; 71% in the assay with PC-3 prostate. The growth is 32.5% in the assay with SK-MEL-5 melanoma, 38.2% in the assay on UACC-62 melanoma, 66.3% in the assay with LOX IMVI melanoma and 72.2% in the assay with SK-MEL-28 melanoma.
Regarding `CN[C@@]1(c2ccccc2Cl)CCCC[C@@H]1NCC1CCCO1` (stereo not given in full), the growth was 104% in the assay with HCT-15 colon; 101% in the assay with HT29 colon; 88.2% in the assay with SNB-75 CNS; 95.8% with SNB-19 CNS; 98.2% in the assay with U251 CNS; 94.2% with PC-3 prostate. Further, the growth was 102% in the assay with SK-MEL-5 melanoma, 96.5% in the assay on UACC-62 melanoma, 97.8% in the assay on LOX IMVI melanoma and 101% in the assay with SK-MEL-28 melanoma.
In the case of `COC(=O)[C@H](Cc1ccccc1)NNC(=O)c1csc([C@@H](C[C@H](C(C)C)N(C)C(=O)[C@@H](NC(=O)[C@H]2CCCCN2C)C2CC2)OC(C)=O)n1`, the growth is 13.9% with HCT-15 colon; 4.57% (active) with HT29 colon; 49.2% in the assay on SNB-75 CNS; 65.2% in the assay with SNB-19 CNS; 4.68% (active) in the assay with U251 CNS; 13.9% in the assay on PC-3 prostate. Also, the growth in the assay with SK-MEL-5 melanoma is -42.3% (active); in the assay with UACC-62 melanoma it was 33.7%; with LOX IMVI melanoma it was 13.6%; in the assay on SK-MEL-28 melanoma it was 48.3%.
`CC[C@@H]1[C@@H](C)O[C@@](O)([C@@H](C)[C@H](O)[C@H](C)[C@H]2OC(=O)/C=C/C=C/[C@H](C)[C@@H]([C@@H](C)[C@@H](O)[C@H](C)[C@@]3(O)C[C@@H](O[C@H]4C[C@@H](O)[C@H](O)C(C)O4)[C@H](CC)[C@@H](C)O3)OC(=O)/C=C/C=C/[C@@H]2C)C[C@H]1O[C@@H]1C[C@@H](O)[C@H](O)C(C)O1` (stereo not given in full): the growth in the assay with HCT-15 colon was -84.4% (active); with HT29 colon it was -84% (active); in the assay with SNB-75 CNS, -97.6% (active); in the assay on SNB-19 CNS it was -81.6% (active); in the assay on U251 CNS, -92.8% (active); with PC-3 prostate it was -88.4% (active). Moreover, the growth in the assay on SK-MEL-5 melanoma was -96.2% (active); in the assay on UACC-62 melanoma, -73.3% (active); with LOX IMVI melanoma, -94% (active); in the assay with SK-MEL-28 melanoma, -92.1% (active).
Consider `COc1ccc(/C=C\c2cc(OC)c(OC)c(OC)c2)cc1NC(=O)/C=C/c1cc(OC)c(OC)c(OC)c1`, for which the growth in the assay with HCT-15 colon was 46.5%; with HT29 colon, 34.2%; in the assay on SNB-75 CNS, 30.6%; in the assay with SNB-19 CNS, 61.8%; in the assay with U251 CNS it was 57%; with PC-3 prostate, 36%. The growth in the assay with SK-MEL-5 melanoma was 1.74% (active); in the assay on UACC-62 melanoma, 31.4%; in the assay on LOX IMVI melanoma it was 46.3%; in the assay on SK-MEL-28 melanoma, 44%.
With `Nc1c(F)cc(-c2nc3cc(F)ccc3[se]2)cc1F`, the growth in the assay on HCT-15 colon was 22%; in the assay with HT29 colon it was 46.4%; in the assay on SNB-75 CNS, 92.2%; in the assay with SNB-19 CNS, 104%; in the assay with U251 CNS, 93.6%; in the assay with PC-3 prostate, 72.1%. Besides, the growth with SK-MEL-5 melanoma was 56.1%; in the assay with UACC-62 melanoma, 66.5%; in the assay on LOX IMVI melanoma it was 89.3%; in the assay on SK-MEL-28 melanoma, 116%.
